The supplement of paper PMC3334620
In all, about 33,000 sequences were measured (“E-score (-0.5 to 0.5)”: median about -0.035, highest 2% from about 0.35 on). The entries come from a sample that favours the highest values as a whole.

Target: T1, Pdr3 (UniProt P33200)
T1 sequence: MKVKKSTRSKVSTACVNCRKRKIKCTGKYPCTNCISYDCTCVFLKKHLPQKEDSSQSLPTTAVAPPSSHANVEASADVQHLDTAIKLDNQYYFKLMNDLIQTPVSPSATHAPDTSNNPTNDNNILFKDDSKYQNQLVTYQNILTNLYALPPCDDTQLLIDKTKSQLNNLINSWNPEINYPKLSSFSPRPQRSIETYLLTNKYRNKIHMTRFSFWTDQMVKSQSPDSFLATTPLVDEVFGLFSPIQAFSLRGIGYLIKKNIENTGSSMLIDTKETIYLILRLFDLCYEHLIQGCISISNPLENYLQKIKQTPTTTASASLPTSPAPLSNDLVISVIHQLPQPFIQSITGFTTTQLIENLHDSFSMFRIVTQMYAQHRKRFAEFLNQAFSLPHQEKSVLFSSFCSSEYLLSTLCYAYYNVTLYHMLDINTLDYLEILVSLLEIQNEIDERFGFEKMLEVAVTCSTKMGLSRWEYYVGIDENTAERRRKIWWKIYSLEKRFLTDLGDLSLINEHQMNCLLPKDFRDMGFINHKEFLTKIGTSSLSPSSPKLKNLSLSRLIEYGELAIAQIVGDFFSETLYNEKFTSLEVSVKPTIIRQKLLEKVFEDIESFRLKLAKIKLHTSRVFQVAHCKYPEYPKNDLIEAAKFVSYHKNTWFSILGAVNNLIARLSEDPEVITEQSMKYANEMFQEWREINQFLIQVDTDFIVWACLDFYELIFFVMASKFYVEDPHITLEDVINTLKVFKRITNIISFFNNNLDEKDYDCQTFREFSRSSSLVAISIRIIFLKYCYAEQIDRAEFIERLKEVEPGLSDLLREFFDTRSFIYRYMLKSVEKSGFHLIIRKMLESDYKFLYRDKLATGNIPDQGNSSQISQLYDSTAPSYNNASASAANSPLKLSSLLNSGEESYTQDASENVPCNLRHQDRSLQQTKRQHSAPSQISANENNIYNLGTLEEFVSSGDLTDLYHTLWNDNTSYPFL
Assay: PBM E-score (8-mer binding enrichment) (E-score (-0.5 to 0.5)); higher = stronger / more preferred TF binding
Settings: protein concentration: 200 nM; construct: GST-full length
Method: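 Universal 'all 10-mer' protein binding microarrays (Agilent AMADID 015681) probed with GST-tagged S. cerevisiae TFs (full-length or DBD) made by in vitro transcription/translation (PURExpress), about 100-200 nM. Bound TF was detected with fluorescent anti-GST. Each ungapped 8-mer (which stands for itself and its reverse complement) is scored by the PBM enrichment score (E-score), a modified Wilcoxon-Mann-Whitney statistic from -0.5 to +0.5, computed with the Universal PBM Analysis Suite. Scale: above 0.35 generally sequence-specific binding.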

Row | Sequence | PBM E-score
1 | CGGAAAAA | 0.403
2 | CCGTCGGC | 0.285
3 | GCTCGGAC | 0.297
4 | CATGAAAC | 0.0519
5 | CCGGGGTA | 0.341
6 | CACTAAGG | -0.0887
7 | CACGGATC | 0.395
8 | CCGGGTCG | 0.378
9 | AAATCCAT | 0.17
10 | ACGTCTCG | -0.0164
11 | ATCCCCGG | 0.386
12 | AGCACTTA | -0.102
13 | ATCATTGA | -0.0198
14 | ACCGGAAA | 0.405
15 | CTCACCAA | 0.136
16 | AATGAGGA | -0.177
17 | CGATCGGA | 0.196
18 | AAGCCCGC | 0.213
19 | CAACCGCA | 0.0919
20 | ATACTCCA | -0.0793
21 | GTGCAAAA | -0.168
22 | AGAGGAAA | 0.0754
23 | CTTCGACC | 0.054
24 | ATAGTCAT | -0.0921
25 | ACCGGAGA | 0.353
26 | CCCACCCG | 0.387

Row | Sequence | PBM E-score
27 | AGGAAATA | 0.121
28 | AGAACTCC | 0.0347
29 | CGTGTTCC | 0.383
30 | CTAGAAAG | -0.189
31 | CCGATCCG | 0.371
32 | ATTCGGAG | 0.2
33 | ACTTAACC | -0.166
34 | GGTTTCGA | 0.134
35 | AGCCCGCG | 0.381
36 | ACAACGGG | 0.221
37 | AGTCGGAG | 0.134
38 | CAATCCGC | 0.265
39 | ATCCCAAA | 0.0137
40 | CCCCGGGC | 0.33
41 | GAATCTCC | 0.225
42 | CGGGTCAA | 0.387
43 | CCGTGGAC | 0.274
44 | ATTTTCCA | 0.122
45 | ATTAAGAG | -0.0729
46 | CAATCCCG | 0.392
47 | CCTATGGA | -0.127
48 | AGTCTCGG | 0.101
49 | TACACGTA | -0.168
50 | CTCGGAAG | 0.39
51 | GCGGGTCC | 0.243
52 | GAGCGGAC | 0.0792

Row | Sequence | PBM E-score
53 | AATGAAAC | 0.059
54 | AGCCGGAA | 0.438
55 | ACGTGGAG | -0.132
56 | ACGCCGGC | 0.385
57 | CCTCCGAA | 0.152
58 | GACTCGGA | 0.39
59 | TATCGAGA | -0.0727
60 | GGGAAAAC | 0.0253
61 | ACGGAAAG | 0.44
62 | GCGTTAGC | -0.213
63 | CCGGGTTC | 0.411
64 | CGAGCTGA | 0.143
65 | CTTTTTTA | -0.0672
66 | GCCTCTTA | -0.109
67 | ATGCGGAC | 0.134
68 | AGGGACCG | -0.128
69 | TAACGGGA | 0.237
70 | CGGGGATC | 0.28
71 | CTTCTGGA | -0.0291
72 | ATACTCCG | 0.371
73 | ATCTGGGG | -0.109
74 | CCACATTC | 0.0586
75 | ATTCCGCA | 0.379
76 | AATTCCAA | -0.0365
77 | ACACAGGG | 0.0204
78 | ATTCCAGC | 0.0377

Row | Sequence | PBM E-score
79 | CTTCCGGA | 0.451
80 | AGGCAGGA | -0.149
81 | GCTCCGAA | 0.361
82 | ATTGTTCC | 0.378
83 | CGGGGACC | 0.291
84 | TCCGATAA | 0.289
85 | AGGCTACT | -0.167
86 | CGGGATCA | 0.344
87 | CAAGGCGA | -0.174
88 | TAGCCGAA | 0.0812
89 | CTCCGGAG | 0.476
90 | ATCCGAAG | 0.22
91 | ACGTTCCT | 0.0124
92 | TCCGGTAA | 0.307
93 | CATAAAGG | -0.0331
94 | CCCCCGAA | -0.0602
95 | ATCGGTTC | 0.192
96 | ACATCCGA | 0.259
97 | AGCCCCAT | -0.0914
98 | TCGGCCAA | 0.12
99 | GGATCCGA | 0.399
100 | CCAGGTTA | -0.0429
101 | CCCTCCGG | 0.265
102 | CCAGAAGG | -0.0321
103 | GTGCTTCA | -0.0273
104 | ATGCTATA | -0.21

Row | Sequence | PBM E-score
105 | ACTTCCCA | -0.0401
106 | CCGTAACA | -0.0633
107 | GCAGGAAA | -0.081
108 | CTCAGTAC | -0.183
109 | GCGGCCGA | 0.222
110 | ATCCCACC | 0.266
111 | CCGACGGC | 0.237
112 | CGGACTCA | 0.31
113 | CATCCCGA | 0.352
114 | ATAACGCG | 0.168
115 | ACTTGCAG | -0.177
116 | ACTTCCAA | -0.127
117 | GGCCGGTA | 0.274
118 | ATAGATTA | -0.0055
119 | CCGGAACG | 0.475
120 | TATTCTAA | 0.0298
121 | ATTCCGCG | 0.479
122 | GGCGGTTA | 0.0539
123 | ACCGGCCG | 0.35
124 | CGCCGGCA | 0.339
125 | ACGGGCAC | 0.025
126 | CCGGATCC | 0.433
127 | CCCGGGAG | 0.397
128 | ACGGATTA | 0.217
129 | CTCGTAGC | -0.167
130 | GGGAAGGA | -0.00585

Row | Sequence | PBM E-score
131 | ACACTCCG | 0.204
132 | GCGGAGCA | 0.304
133 | GATCTTAC | -0.113
134 | CTCTATGC | -0.0609
135 | ATCCCGGG | 0.455
136 | TGGATCCA | 0.096
137 | CAGAAACG | 0.0256
138 | GTCCCGTA | 0.159
139 | CCAAGAGG | -0.122
140 | CACGGGAA | 0.223
141 | AGGGAACA | -0.0421
142 | AATCCGAA | 0.0894
143 | AGCCCGCT | -0.183
144 | ACGGGAAG | 0.133
145 | AGTCCGGG | 0.301
146 | AATATTAA | 0.244
147 | GGCCGAAA | 0.199
148 | ACATGCTG | -0.158
149 | ATTCCCGG | 0.393
150 | GGAGTAAC | 0.0889
151 | CTATCCTA | -0.0548
152 | AATATTTG | 0.0496
153 | AGTTCCCA | 0.16
154 | AGCCGGGA | 0.3
155 | GGCTAACA | -0.132
156 | GCTACTAC | 0.146

Row | Sequence | PBM E-score
157 | GATGAAAC | 0.0428
158 | CCCAACTC | 0.16
159 | CTTGACTA | -0.119
160 | CCGTGGAG | 0.382
161 | GGCGGCGA | 0.243
162 | GTTCAAAC | -0.0193
163 | TATCGGGA | 0.228
164 | AAACGGTA | 0.172
165 | AGATGGAG | -0.127
166 | CGGGTTCA | 0.304
167 | ACGTCAAG | -0.311
168 | ACCACGGA | 0.377
169 | CCCGCCCA | 0.231
170 | ATTGCGGA | 0.328
171 | CTGAATTC | -0.136
172 | GGATTTGA | -0.0356
173 | CTGAACTC | -0.215
174 | ATCGGAAA | 0.407
175 | ATATTCCG | 0.426
176 | GGATACCA | 0.212
177 | CCGGAATA | 0.437
